Reference: PubChem BioAssay (Tox21)
Records with an inconclusive call do not appear. Activity calls are given as the source filed them. Unless noted, the call rests on the fitted dose curve; in most records, active means well fitted curve in the direction sought with a large enough effect in the repeat runs; inconclusive means weak or mixed curves; inactive means no such curve, though single readings can be large; an effect the other way counts as inactive or inconclusive. Where a SMILES comes first, the peptide text is derived from it.

Experiments:
[1] = qHTS assay to identify small molecule agonists of the peroxisome proliferator-activated receptor delta (PPARd) signaling pathway - cell viability counter screen (AID 743211); further: nearly all actives have a fitted effect of over 55% in size
In short: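 PPARd-bla HEK293H cells (3000/well) were pre-incubated 5 h at 37 C, then exposed to compound for 17 h at 37 C. After 2 h with LiveBLAzer substrate, CellTiter-Glo was added to the same wells; luminescence read after 30 min at room temperature.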

[2] = target: Peroxisome proliferator-activated receptor delta (Homo sapiens) (UniProt Q03181); experiment: qHTS assay to identify small molecule agonists of the peroxisome proliferator-activated receptor delta (PPARd) signaling pathway (AID 743212; calls by dose curve)
Peroxisome proliferator-activated receptor delta (Homo sapiens), sequence (Q03181 whole entry, looked up): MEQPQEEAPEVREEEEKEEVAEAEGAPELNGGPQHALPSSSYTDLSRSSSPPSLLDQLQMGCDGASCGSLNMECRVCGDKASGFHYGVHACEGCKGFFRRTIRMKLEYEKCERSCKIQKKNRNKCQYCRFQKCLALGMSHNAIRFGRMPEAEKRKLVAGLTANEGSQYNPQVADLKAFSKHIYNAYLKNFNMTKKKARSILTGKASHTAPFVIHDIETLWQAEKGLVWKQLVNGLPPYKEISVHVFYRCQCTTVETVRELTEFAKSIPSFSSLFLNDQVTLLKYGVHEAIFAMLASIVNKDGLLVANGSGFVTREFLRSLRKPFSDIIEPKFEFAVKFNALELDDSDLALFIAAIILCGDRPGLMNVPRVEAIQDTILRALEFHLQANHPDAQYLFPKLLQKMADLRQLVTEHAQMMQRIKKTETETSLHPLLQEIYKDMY
In short: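 Beta-lactamase reporter read by fluorescence (LiveBLAzer B/G FRET, 2 h, room temperature). Test agents, in DMSO, incubated at 37 C with PPARd-bla HEK293H cells.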

[3] = qHTS assay to identify small molecule antagonists of the peroxisome proliferator-activated receptor delta (PPARd) signaling pathway - cell viability counter screen (AID 743213); further: nearly all actives have a fitted effect of over 50% in size
In short: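 Cytotoxicity counter screen: CellTiter-Glo luminescence read 30 min after addition, in the same wells as the reporter assay. There, PPARd UAS-bla HEK293H cells (3000/well) were treated 17 h at 37 C with compound and 300 nM L165041.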

[4] = target: Peroxisome proliferator-activated receptor delta (Homo sapiens) (UniProt Q03181); experiment: qHTS assay to identify small molecule antagonists of the peroxisome proliferator-activated receptor delta (PPARd) signaling pathway (AID 743215; active means well fitted inhibition curve with a large enough effect in the signal ratio in the repeat runs, not every such curve was filed as active; the % refers to the signal ratio;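 further: cells stimulated with agonist L165041 at 300 nM final during compound exposure; series mostly up to about 62 µM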)
In short: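 Cells: HEK293H with a UAS-driven beta-lactamase reporter responsive to PPARd. Compounds were co-added with L165041 (300 nM, final) and incubated 17 h at 37 C before a 2 h room-temperature FRET substrate step and fluorescence reading.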

[5] = target: Bile acid receptor (Homo sapiens) (UniProt Q96RI1); experiment: qHTS assay to identify small molecule antagonists of the farnesoid-X-receptor (FXR) signaling pathway (AID 743217; active means well fitted inhibition curve with a large enough effect in the signal ratio in the repeat runs, not every such curve was filed as active; the % refers to the signal ratio)
Bile acid receptor (Homo sapiens), sequence (Q96RI1 whole entry, looked up): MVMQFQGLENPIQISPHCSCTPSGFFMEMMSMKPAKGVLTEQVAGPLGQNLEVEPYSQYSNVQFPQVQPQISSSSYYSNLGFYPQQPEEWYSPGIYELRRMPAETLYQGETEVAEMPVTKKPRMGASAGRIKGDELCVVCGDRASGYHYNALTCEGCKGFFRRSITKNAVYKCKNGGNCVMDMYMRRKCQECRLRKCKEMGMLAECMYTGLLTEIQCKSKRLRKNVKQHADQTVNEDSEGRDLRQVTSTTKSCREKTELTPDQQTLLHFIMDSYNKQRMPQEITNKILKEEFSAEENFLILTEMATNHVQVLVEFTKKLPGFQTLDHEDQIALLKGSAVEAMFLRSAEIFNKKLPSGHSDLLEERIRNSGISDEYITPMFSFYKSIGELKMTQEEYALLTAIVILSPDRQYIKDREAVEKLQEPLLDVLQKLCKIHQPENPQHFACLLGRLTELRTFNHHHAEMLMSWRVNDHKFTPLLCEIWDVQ
In short: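 Cells carrying a UAS-driven beta-lactamase reporter (GeneBLAzer FXR-UAS-bla HEK 293T) were plated and rested 5 h at 37 °C. Compounds in DMSO were added alongside chenodeoxycholic acid agonist at 50 uM final and left 16 h at 37 °C before FRET substrate readout.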

[6] = qHTS assay to identify small molecule agonists of the farnesoid-X-receptor (FXR) signaling pathway - cell viability counter screen (AID 743218); further: nearly all actives have a fitted effect of over 45% in size
In short: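 Cells were seeded, left 5 h at 37 C and 5% CO2, then dosed with compound in DMSO for 16 h. After the beta-lactamase FRET read, CellTiter-Glo was added and luminescence measured 30 min later.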

[7] = target: Bile acid receptor (Homo sapiens) (UniProt Q96RI1); experiment: qHTS assay to identify small molecule agonists of the farnesoid-X-receptor (FXR) signaling pathway (AID 743220; active means well fitted activation curve with a large enough effect in the signal ratio in the repeat runs, not every such curve was filed as active; the % refers to the signal ratio)
In short: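 FXR-UAS-bla HEK 293T cells carrying a UAS-driven beta-lactamase reporter were plated for 5 h at 37C/5% CO2, then exposed to DMSO-dissolved Tox21 10K compounds for 16 h at 37C. A LiveBLAzer B/G FRET substrate was loaded for 2 h at room temperature before fluorescence reading.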

[8] = qHTS assay to identify small molecule antagonists of the farnesoid-X-receptor (FXR) signaling pathway - cell viability counter screen (AID 743221; active means well fitted cell-killing curve with a large enough effect in the repeat runs, not every such curve was filed as active; further: nearly all actives have a fitted effect of over 50% in size)
In short: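 GeneBLAzer FXR-UAS-bla HEK 293T cells, compound plus chenodeoxycholic acid (50 uM final), 16 h at 37 C. CellTiter-Glo added to the same wells after the beta-lactamase read; luminescence read after 30 min at room temperature as viability.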

[9] = target: Vitamin D3 receptor (Homo sapiens) (UniProt P11473); experiment: qHTS assay to identify small molecule agonists of the vitamin D receptor (VDR) signaling pathway (AID 743222; calls by dose curve)
Vitamin D3 receptor (Homo sapiens), sequence (P11473 whole entry, looked up): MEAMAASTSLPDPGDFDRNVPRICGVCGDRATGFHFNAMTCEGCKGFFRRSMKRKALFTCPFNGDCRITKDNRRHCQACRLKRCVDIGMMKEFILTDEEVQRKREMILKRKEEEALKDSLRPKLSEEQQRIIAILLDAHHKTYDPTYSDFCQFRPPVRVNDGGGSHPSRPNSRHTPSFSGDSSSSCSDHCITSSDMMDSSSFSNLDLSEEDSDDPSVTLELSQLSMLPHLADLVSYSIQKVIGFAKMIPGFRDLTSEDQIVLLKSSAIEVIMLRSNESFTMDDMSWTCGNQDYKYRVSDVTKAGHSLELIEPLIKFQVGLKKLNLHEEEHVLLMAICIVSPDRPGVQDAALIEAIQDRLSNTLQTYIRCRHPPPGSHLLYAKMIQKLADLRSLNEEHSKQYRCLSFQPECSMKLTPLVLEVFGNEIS
In short: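 Cells carrying a VDR-driven beta-lactamase reporter are seeded at 2,000 per well and rested 4 h. Compounds in DMSO are added for 16 h at 37C, and FRET substrate fluorescence is measured after 2 h at room temperature.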

[10] = target: Vitamin D3 receptor (Homo sapiens) (UniProt P11473); experiment: qHTS assay to identify small molecule antagonists of the vitamin D receptor (VDR) signaling pathway (AID 743223; active means well fitted inhibition curve with a large enough effect in the signal ratio in the repeat runs, not every such curve was filed as active; the % refers to the signal ratio)
In short: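 VDR-bla cells were treated with compound plus 3 nM final 1alpha,25-dihydroxyvitamin D3 for 16 h at 37C. Beta-lactamase reporter read by B/G FRET substrate fluorescence after 2 h at room temperature. qHTS format.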

[11] = qHTS assay to identify small molecule agonists of the vitamin D receptor (VDR) signaling pathway - cell viability counter screen (AID 743224); further: series mostly up to about 63 µM; nearly all actives have a fitted effect of over 50% in size
In short: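 Cells: VDR-bla, 2,000/well, settled 4 h. Treatment: compounds in DMSO, 16 h, 37C/5% CO2. Readout: CellTiter-Glo luminescence after 30 min RT.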

[12] = qHTS assay to identify small molecule antagonists of the vitamin D receptor (VDR) signaling pathway - cell viability counter screen (AID 743225); further: nearly all actives have a fitted effect of over 50% in size
In short: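 VDR-UAS-bla HEK 293T cells were plated and incubated 4 h at 37C, then dosed with compound plus 3 nM (final) 1-alpha,25-dihydroxyvitamin D3 for 16 h. After the 2 h beta-lactamase read, viability in the same wells was read as CellTiter-Glo luminescence after 30 min at room temperature.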

[13] = qHTS assay to identify small molecule agonists of the NFkB signaling pathway (AID 1159509; active means well fitted curve in the direction sought with a large enough effect in the signal ratio in the repeat runs, not every such curve was filed as active; the % refers to the signal ratio; further: series mostly up to about 61 µM)
In short: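 Beta-lactamase reporter assay run in quantitative high-throughput format on an NF-kB-responsive ME-180 line, with 5 hr compound treatment and a FRET-based blue/green fluorescence readout.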

[14] = qHTS assay to identify small molecule agonists of the NFkB signaling pathway - cell viability counter screen (AID 1159515; calls by dose curve; further: series mostly up to about 61 µM; nearly all actives have a fitted effect of over 55% in size)
In short: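 Cells are seeded (2,000 NFkB-bla ME-180 per well), rested overnight, and dosed with DMSO-dissolved compounds for 5 hr at 37 C. Viability is then read by CellTiter-Glo luminescence after 30 min at room temperature.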

[15] = qHTS assay to identify small molecule agonists of the endoplasmic reticulum stress response signaling pathway (AID 1159516; active means well fitted activation curve with a large enough effect in the signal ratio in the repeat runs, not every such curve was filed as active; the % refers to the signal ratio)
In short: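 Cells are seeded at 1,500 per well and incubated overnight. Compounds in DMSO are added for 5 hr at 37 C, then beta-lactamase FRET substrate for 2 hr at room temperature, and fluorescence at 460 and 530 nm is measured.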

[16] = qHTS assay to identify small molecule agonists of the endoplasmic reticulum stress response signaling pathway - cell viability counter screen (AID 1159517; calls by dose curve)
In short: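 Cytotoxicity of test compounds toward ESRE-bla HeLa cells was assessed after 5 hr exposure. The luminescent CellTiter-Glo signal was measured 30 min after reagent addition.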

[17] = qHTS assay to identify small molecule antagonists of the retinoid-related orphan receptor gamma (ROR-gamma) signaling pathway - cell viability counter screen (AID 1159520); further: nearly all actives have a fitted effect of over 50% in size
In short: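 Tet-on ROR gamma CHO cells (1,000/well) were plated 4 hr, given compounds in DMSO for 2 hr at 37 C, then induced with 1 uM final doxycycline for 16 hr. Viability was read as ATP by CellTiter-Glo luminescence after 30 min.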

[18] = target: Nuclear receptor ROR-gamma (Homo sapiens) (UniProt P51449); experiment: qHTS assay to identify small molecule antagonists of the retinoid-related orphan receptor gamma (ROR-gamma) signaling pathway (AID 1159521)
In short: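 Tet-on ROR-gamma CHO cells with ROR response element-luciferase reporter; compounds added 2 hr before 1 uM doxycycline induction, then 16 hr at 37 C. Antagonism scored as decreased ONE-Glo luminescence.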

[19] = qHTS assay to identify small molecule agonists of the AP-1 signaling pathway - cell viability counter screen (AID 1159525; calls by dose curve; further: nearly all actives have a fitted effect of over 55% in size)
In short: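 Each titration point was normalised to DMSO and tetra n-octyl ammonium bromide controls. The read was Cell Titer Glo luminescence after 30 min at RT, following 5 h compound exposure of ME-180 AP-1-bla cells at 37 °C.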

[20] = qHTS assay to identify small molecule agonists of the AP-1 signaling pathway (AID 1159526; calls by dose curve)

Measured: outcome

CC(C)OC(=O)CCC(=O)OC(C)C
inactive: all assays above

CC/C(C)=N\O[Si](C)(O/N=C(\C)CC)O/N=C(\C)CC
not listed: [10]
inactive: all other assays above

CC(=O)N[C@@H](CO)C(=O)N[C@@H](CC(=O)O)C(=O)N[C@@H](CCCCN)C(=O)N1CCC[C@H]1C(=O)O (Ac-SDKP-OH)
not listed: [8]
inactive: all other assays above

O=C1CCCCO1
not listed: [5] | [7] | [12]
inactive: all other assays above

Nc1nnnn1-c1ccccc1
not listed: [11]
inactive: all other assays above

CCCCC1CCC(O)CC1 (configuration not stated)
not listed: [6]
inactive: all other assays above

CCCCOC(=O)C(C)O (configuration not stated)
not listed: [11]
inactive: all other assays above

Cc1ccnc(N)c1
not listed: [9] | [10]
inactive: all other assays above

CCCc1ccc(O)cc1
inactive: all assays above

CC(C)NCC(O)c1ccc2ccccc2c1 (configuration not stated)
not listed: [5] | [7] | [11]
inactive: all other assays above

Cn1c(=O)c2c(ncn2CCO)n(C)c1=O
not listed: [5] | [7]
inactive: all other assays above

CC(=O)OC1CCCCC1C(C)(C)C (configuration not stated)
not listed: [5] | [7]
inactive: all other assays above

CCCCCCCCCCOC(C)=O
not listed: [5] | [7] | [9]
inactive: all other assays above

C=CCCCCCCCC
not listed: [5] | [7] | [10] | [11]
inactive: all other assays above

C=CCCCC
not listed: [5] | [7] | [9] | [10]
inactive: all other assays above
